Measurements taken from PubChem BioAssay AID1159580 (chemical genetic matrix, 2015).
Values joined by “and” are separate entries in the source; they are usually repeats but may differ in a detail not shown here. Equal entries are not always repeated. Out of some 5,500 compounds screened, about 2,000 (36%) were called active. Another 18% or so got no clear call; they are omitted. Rule as the data show it: active = normalized growth mostly below about 0.91 (no sharp cut-off); inconclusive = no clear call, values can overlap the other calls; inactive = mostly above about 0.92. The list shows a part of the results.

Assay: chemical genetic growth profiling, strain panel (AID 1159580);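 also: tested at 20 µM; growth read once vehicle control cultures reached saturation at 30 °C; 1 = growth at the plate median or of vehicle wells; lower values mean less growth of the strain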
Settings: S. cerevisiae deletion strains, growth OD

Measured: normalized growth

CCN(CC)CCNC(=O)c1cc(S(C)(=O)=O)ccc1OC
inactive: locus YAL013W, strain DEP1, active compounds read low 1 | locus YAL021C, strain ccr4, active compounds read low 0.979 | locus YAL026C, strain drs2, active compounds read low 0.976 | locus YAL030W, strain snc1, active compounds read low 0.955 | locus YAL040C, strain CLN3, active compounds read low 1.05 | locus YBL061C, strain skt5, active compounds read low 0.967 | locus YBR009C, strain hhf1, active compounds read low 0.989 | locus YBR021W, strain FUR4, active compounds read low 1.02 | locus YBR023C, strain chs3, active compounds read low 0.968 | locus YBR171W, strain sec66, active compounds read low 0.955 | locus YBR229C, strain ROT2, active compounds read low 1.01 | locus YBR231C, strain swc5, active compounds read low 0.974 | locus YBR279W, strain paf1, active compounds read low 0.969 | locus YCL011C, strain gbp2, active compounds read low 0.945 | locus YCL016C, strain dcc1, active compounds read low 0.971 | locus YCL029C, strain bik1, active compounds read low 1.01 | locus YCL061C, strain MRC1 (second series), active compounds read low 0.991 | locus YCL061C, strain MRC1, active compounds read low 0.982 | locus YCL069W, strain vba3, active compounds read low 0.984 | locus YCR088W, strain abp1, active compounds read low 0.967 | locus YDL005C, strain med2, active compounds read low 0.972 | locus YDL035C, strain GPR1, active compounds read low 1.02 | locus YDL040C, strain nat1, active compounds read low 0.976 | locus YDL074C, strain BRE1, active compounds read low 1 | locus YDL101C, strain DUN1, active compounds read low 1.01 | locus YDL134C, strain PPH21, active compounds read low 1.02 | locus YDL185W, strain tfp1, active compounds read low 1.01 | locus YDL192W, strain arf1, active compounds read low 1.01 | locus YDR001C, strain nth1, active compounds read low 0.953 | locus YDR069C, strain doa4, active compounds read low 0.974 | locus YDR101C, strain arx1, active compounds read low 0.991 | locus YDR137W, strain rgp1, active compounds read low 0.959 | locus YDR150W, strain NUM1, active compounds read low 1.01 and 0.998 | locus YDR159W, strain sac3, active compounds read low 0.978 | locus YDR162C, strain NBP2, active compounds read low 1.02 | locus YDR195W, strain ref2 0.965 | locus YDR297W, strain sur2, active compounds read low 0.967 | locus YDR318W, strain mcm21, active compounds read low 1.02 | locus YDR334W, strain swr1, active compounds read low 0.937 | locus YDR335W, strain msn5, active compounds read low 0.966 | locus YDR363W, strain ESC2, active compounds read low 0.973 | locus YDR388W, active compounds read low 1.02 | locus YDR392W, strain spt3, active compounds read low 0.902 | locus YDR502C, strain sam2, active compounds read low 1.01 | locus YEL003W, strain gim4, active compounds read low 0.979 | locus YEL037C, strain rad23, active compounds read low 0.971 | locus YEL061C, strain CIN8 (second series), active compounds read low 0.964 | locus YEL061C, strain CIN8, active compounds read low 1.01 | locus YER002W, strain NOP16, active compounds read low 1.01 | locus YER015W, strain faa2, active compounds read low 0.976 | locus YER016W, strain bim1, active compounds read low 0.988 | locus YER110C, active compounds read low 1.01 | locus YER111C, strain swi4, active compounds read low 0.966 | locus YER155C, strain BEM2 (second series), active compounds read low 0.978 | locus YER155C, strain BEM2, active compounds read low 1.01 | locus YER167W, strain BCK2, active compounds read low 1.02 | locus YFR010W, strain ubp6, active compounds read low 0.953 | locus YGL078C, strain dbp3, active compounds read low 1.01 | locus YGL086W, strain mad1, active compounds read low 1 | locus YGL167C, strain pmr1, active compounds read low 0.97 | locus YGL173C, strain kem1, active compounds read low 0.965 | locus YGL227W, strain vid30, active compounds read low 0.97 | locus YGL240W, strain doc1, active compounds read low 0.972 | locus YGL248W, strain PDE1, active compounds read low 1 | locus YGL253W, strain hxk2, active compounds read low 0.987 | locus YGR078C, strain PAC10, active compounds read low 0.998 | locus YGR135W, strain pre9, active compounds read low 1.03 | locus YGR229C, strain SMI1, active compounds read low 0.96 | locus YGR252W, strain gcn5, active compounds read low 0.996 | locus YHR013C, strain ard1, active compounds read low 0.95 | locus YHR027C, strain rpn1, active compounds read low 0.952 | locus YHR030C, strain SLT2, active compounds read low 1.01 and 0.98 | locus YHR079C, strain IRE1 (second series), active compounds read low 1.01 | locus YHR079C, strain IRE1, active compounds read low 0.998 | locus YHR094C, strain hxt1, active compounds read low 1.01 | locus YHR129C, strain ARP1, active compounds read low 1.01 | locus YHR142W, strain chs7, active compounds read low 0.928 | locus YHR200W, strain rpn10, active compounds read low 1.01 | locus YIL066C, strain RNR3, active compounds read low 1.02 | locus YIL073C, strain SPO22, active compounds read low 1.1 | locus YIL125W, strain kgd1, active compounds read low 1.02 | locus YIR030C, strain dcg1, active compounds read low 1.01 | locus YJL092W, strain hpr5, active compounds read low 0.979 | locus YJL095W, strain BCK1 (second series), active compounds read low 0.972 | locus YJL095W, strain BCK1, active compounds read low 0.997 and 0.978 | locus YJL115W, strain asf1, active compounds read low 0.954 | locus YJL129C, strain trk1, active compounds read low 0.986 | locus YJL134W, strain LCB3, active compounds read low 1.01 | locus YJL154C, strain vps35, active compounds read low 0.95 | locus YJL164C, strain tpk1, active compounds read low 0.981 | locus YJL166W, strain qcr8, active compounds read low 0.931 | locus YJL168C, strain set2, active compounds read low 1.01 | locus YJL187C, strain SWE1 (second series), active compounds read low 0.999 | locus YJL187C, strain SWE1, active compounds read low 0.974 | locus YJR043C, strain POL32, active compounds read low 1.01
